According to PubChem BioAssay (NCATS):
Unmarked numbers belong to inactive results. Inconclusive results are not listed. Active and inactive are the calls of the source. Unless noted, the call rests on the fitted dose curve; in most records, active means well fitted curve in either direction with a large enough effect (not every such curve was filed as active); inconclusive means small, poorly fitted or top-dose-only effect, or another doubt; inactive means flat fitted curve, though single readings scatter. Residues, ends and D or L forms follow the SMILES beside them.

Assays:
[1] = target: Lysosomal acid glucosylceramidase (Homo sapiens) (UniProt P04062); assay: Glucocerebrosidase-p2 (AID 348; in the data active means potency below about 10 µM; further: potency means the concentration at half of the fitted maximal effect); details: purified GBA, blue fluorogenic substrate, 40 min
In short: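 Compounds titrated from 0.6 nM upwards against 0.2 nM enzyme in pH 5.9 citric acid/KH2PO4, taurocholate, tween-20; blue fluorogenic substrate 80 uM, 40 min room temperature, stopped and read Ex 365/Em 440 for AC50.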

[2] = AP1 Signaling Pathway (AID 357); details: ME-180 AP-1-bla reporter, EGF-induced, beta-lactamase ratio, 5 h; at 7.69 µM (top of the series) unless noted; further: on the % scale 0 is the no-effect control and ±100 the full control effect
In short: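 AP-1-bla ME-180 cells with beta-lactamase reporter under AP-1 response element, stimulated with EC50 EGF; compounds titrated, 5 hours at 37 degrees Celsius. CCF4 read at 460/530 nm ratio; positive and negative modulators judged by AC50.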

[3] = NFAT Signaling Pathway (AID 444); details: Jurkat NFAT-bla M1, carbachol, beta-lactamase ratio, 5 h; at 7.69 µM (top of the series) unless noted;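 further: carbachol stimulus at about its EC50 of 1 µM final; on the % scale 0 is the no-effect control and ±100 the full control effect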
In short: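 Read-out: CCF4 FRET ratio (460 nm/530 nm) after 1 h RT dye loading, used for %activity and AC50 from titration series. Cells: Jurkat NFAT-β-lactamase/M1 line, treated with compound plus 1 uM carbachol for 5 h, 37 °C.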

[4] = Stat Signaling Pathway (AID 446); details: ME-180 (cervical carcinoma) SIE beta-lactamase reporter, IL-6 stimulated, 5 h; at 7.69 µM (top of the series) unless noted;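 further: ME-180 cervical cancer cells given 40 pM IL-6 alongside compound; SIE-controlled beta-lactamase reporter measured as 460/530 nm FRET emission ratio; on the % scale 0 is the no-effect control and ±100 the full control effect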
In short: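 IL-6/STAT signaling read in ME-180 cells via an SIE beta-lactamase reporter. Stimulus was 40 pM IL-6 (its AC50) for 5 hrs, so both activation and inhibition register.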

[5] = target: Glucocorticoid receptor (Homo sapiens) (UniProt P04150); assay: GR-GFP Redistribution (AID 450;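 active means compounds whose dose series gives a full or clear partial fitted curve of increased nuclear translocation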; further: potency means the concentration at half of the fitted maximal effect); details: U2OS GR-GFP nuclear translocation, laser cytometry, 2 h
[6] = target: Glucocorticoid receptor (Homo sapiens) (UniProt P04150); assay: GR-EFC Redistribution (AID 451; calls by dose curve; further: potency means the concentration at half of the fitted maximal effect); details: CHO-K1 GR-EFC translocation, beta-gal luminescence, 2 h
In short: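 Translocation of GR-ED fusion to nuclear EA restores b-gal, read by luminescence after 1 h room-temperature detection. Engineered CHO-K1 biosensor cells, 1,000/well, exposed 2 h at 37 C to titrations up to 46 uM final.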

[7] = target: Mitogen-activated protein kinase 10 (Mus musculus) (UniProt Q61831); assay: JNK3 AlphaScreen Assay (AID 530); details: JNK3 lysate, c-Jun phosphorylation; series mostly up to 11.4 µM;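 further: kinase came from lysate of stimulated human HepG2 cells; signal reports phosphorylation of biotinylated GST-cJun 1-79 at Ser73 with 10 µM ATP; on the % scale 0 is the no-effect control and ±100 the full control effect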
In short: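 Compound titrations were preincubated 15 minutes at room temperature with substrate, antibody and pre-activated JNK3-containing HepG2 lysate. Reactions were started with 10 uM ATP and stopped with EDTA-containing bead buffer for AlphaScreen detection.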

[8] = target: 3',5'-cyclic-AMP phosphodiesterase 4B (Homo sapiens) (UniProt Q07343); assay: qHTS Assay for Inhibitors of PDE-IV (AID 607; active means well fitted activation curve with a large enough effect in the main read-out, with a control signal flat, not every such curve was filed as active; further: % of control where 0% means no effect); details: HEK293 ACTOne CNG channel cells, membrane potential fluorescence; series mostly up to 22.9 µM
In short: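 Live HEK293 cells with a modified cyclic nucleotide-gated (CNG) channel report intracellular cAMP via membrane-potential dye fluorescence (ex 535/em 590 nm). Endogenous PDE-IV was targeted. Compounds were tested at up to 22.9 uM final; RO 20-1724 100 uM served as control.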

[9] = target: Cytochrome P450 3A4 (Homo sapiens) (UniProt P08684); assay: qHTS Assay for Inhibitors and Substrates of Cytochrome P450 3A4 (AID 884; active means well fitted curve in the direction sought with a large enough effect; an effect the other way counts as inactive or inconclusive; further: nearly all actives have a fitted effect of over 50% in size; further: potency means the concentration at half of the fitted maximal effect); details: recombinant CYP3A4, Luciferin-PPXE luminescence; series mostly up to 57.1 µM
In short: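 20 nM human CYP3A4 with 25 uM Luciferin-PPXE (at KM) in 200 mM KPO4, preincubated 10 min with compound; NADPH regeneration started a 60 min RT reaction. Luciferin detected by luminescence, normalized to 57 uM ketoconazole as full inhibition.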

[10] = target: Cytochrome P450 3A4 (Homo sapiens) (UniProt P08684); assay: qHTS Assay for Activators of Cytochrome P450 3A4 (AID 885; active means well fitted curve in the direction sought with a large enough effect; an effect the other way counts as inactive or inconclusive; further: nearly all actives have a fitted effect of over 65% in size; further: potency means the concentration at half of the fitted maximal effect); details: recombinant CYP3A4, Luciferin-PPXE luminescence, 60 min; series mostly up to 11.4 µM
In short: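 Quantitative HTS format: compounds preincubated with 20nM human CYP3A4 and Luciferin-PPXE substrate at KM, reaction started by NADPH regeneration, stopped after 60 min, luciferase luminescence read 20 min later.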

[11] = target: Cytochrome P450 2D6 (Homo sapiens) (UniProt P10635); assay: qHTS Assay for Inhibitors and Substrates of Cytochrome P450 2D6 (AID 891; active means well fitted curve in the direction sought with a large enough effect; an effect the other way counts as inactive or inconclusive; further: nearly all actives have a fitted effect of over 60% in size; further: potency means the concentration at half of the fitted maximal effect); details: recombinant CYP2D6, luciferin-ME EGE luminescence; series mostly up to 11.4 µM
In short: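 Human CYP2D6 (5 nM) with 30 uM Luciferin-ME EGE (at Km) in 100 mM KPO4, compound preincubated 10 min, then NADPH regeneration system for 60 min at room temperature. Luciferin read by luminescence; normalized to 1.43 uM quinidine.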

[12] = target: Cytochrome P450 2C19 (Homo sapiens) (UniProt P33261); assay: qHTS Assay for Inhibitors and Substrates of Cytochrome P450 2C19 (AID 899; active means well fitted curve in the direction sought with a large enough effect; an effect the other way counts as inactive or inconclusive; further: nearly all actives have a fitted effect of over 60% in size; further: potency means the concentration at half of the fitted maximal effect); details: recombinant CYP2C19, luciferin-H EGE luminescence; series mostly up to 11.4 µM
In short: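 5nM enzyme + 10uM Luciferin-H EGE (=KM), 50mM KPO4; cpd pin-transferred, 10 min 37C; NADPH regen, 60 min 37C; stopped w/ luciferin detection reagent, 20 min; luminescence. Normalized to 57uM ketoconazole (AC100).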

[13] = target: Cytochrome P450 2C9 (Homo sapiens) (UniProt P11712); assay: qHTS Assay for Inhibitors and Substrates of Cytochrome P450 2C9 (AID 883; active means well fitted curve in the direction sought with a large enough effect; an effect the other way counts as inactive or inconclusive; further: nearly all actives have a fitted effect of over 60% in size; further: potency means the concentration at half of the fitted maximal effect); details: recombinant CYP2C9, luciferin-H luminescence, 60 min; series mostly up to 11.4 µM
In short: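 Inhibition of CYP2C9 is scored as loss of luminescence, with 57uM sulphaphenazole defining 100% inhibition. Substrate Luciferin-H is used at 100uM, equal to its KM; enzyme at 10nM in 25mM KPO4, 60 min at 37C with NADPH regeneration.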

3',5'-cyclic-AMP phosphodiesterase 4B (Homo sapiens), sequence (Q07343 whole entry, looked up): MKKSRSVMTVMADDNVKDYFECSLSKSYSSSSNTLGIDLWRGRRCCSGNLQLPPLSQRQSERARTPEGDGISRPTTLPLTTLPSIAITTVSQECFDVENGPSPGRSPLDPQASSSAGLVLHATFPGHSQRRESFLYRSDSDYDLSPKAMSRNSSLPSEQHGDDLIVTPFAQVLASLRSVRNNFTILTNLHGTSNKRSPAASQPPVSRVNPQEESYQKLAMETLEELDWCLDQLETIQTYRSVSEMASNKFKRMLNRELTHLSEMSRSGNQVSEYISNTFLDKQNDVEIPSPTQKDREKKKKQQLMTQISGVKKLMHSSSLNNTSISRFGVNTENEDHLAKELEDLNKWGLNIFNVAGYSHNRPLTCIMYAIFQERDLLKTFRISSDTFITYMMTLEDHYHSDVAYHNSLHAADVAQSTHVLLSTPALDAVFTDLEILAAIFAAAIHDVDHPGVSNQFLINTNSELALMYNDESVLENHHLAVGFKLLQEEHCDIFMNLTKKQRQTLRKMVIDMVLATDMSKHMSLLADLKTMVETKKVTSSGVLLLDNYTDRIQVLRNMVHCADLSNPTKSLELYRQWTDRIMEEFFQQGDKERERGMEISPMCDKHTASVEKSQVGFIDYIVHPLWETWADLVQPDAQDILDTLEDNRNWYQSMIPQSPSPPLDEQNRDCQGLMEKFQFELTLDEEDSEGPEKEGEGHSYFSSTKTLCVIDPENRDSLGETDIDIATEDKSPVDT
Lysosomal acid glucosylceramidase (Homo sapiens), sequence (P04062 whole entry, looked up): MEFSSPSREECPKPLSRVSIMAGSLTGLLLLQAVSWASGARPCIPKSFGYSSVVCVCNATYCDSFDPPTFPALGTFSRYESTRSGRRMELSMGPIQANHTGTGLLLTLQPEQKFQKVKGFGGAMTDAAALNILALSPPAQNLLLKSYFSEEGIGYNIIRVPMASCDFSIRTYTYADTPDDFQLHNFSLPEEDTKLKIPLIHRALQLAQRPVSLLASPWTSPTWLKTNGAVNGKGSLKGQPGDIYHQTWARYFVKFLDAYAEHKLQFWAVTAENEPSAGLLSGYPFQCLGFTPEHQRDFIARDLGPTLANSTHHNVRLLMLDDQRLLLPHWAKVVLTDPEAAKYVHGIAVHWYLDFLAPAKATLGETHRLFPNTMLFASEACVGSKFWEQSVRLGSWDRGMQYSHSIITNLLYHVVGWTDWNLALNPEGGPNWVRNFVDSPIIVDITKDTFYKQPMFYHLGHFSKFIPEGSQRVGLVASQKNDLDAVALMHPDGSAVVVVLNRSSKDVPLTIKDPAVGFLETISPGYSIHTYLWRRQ
Cytochrome P450 2C19 (Homo sapiens), sequence (P33261 whole entry, looked up): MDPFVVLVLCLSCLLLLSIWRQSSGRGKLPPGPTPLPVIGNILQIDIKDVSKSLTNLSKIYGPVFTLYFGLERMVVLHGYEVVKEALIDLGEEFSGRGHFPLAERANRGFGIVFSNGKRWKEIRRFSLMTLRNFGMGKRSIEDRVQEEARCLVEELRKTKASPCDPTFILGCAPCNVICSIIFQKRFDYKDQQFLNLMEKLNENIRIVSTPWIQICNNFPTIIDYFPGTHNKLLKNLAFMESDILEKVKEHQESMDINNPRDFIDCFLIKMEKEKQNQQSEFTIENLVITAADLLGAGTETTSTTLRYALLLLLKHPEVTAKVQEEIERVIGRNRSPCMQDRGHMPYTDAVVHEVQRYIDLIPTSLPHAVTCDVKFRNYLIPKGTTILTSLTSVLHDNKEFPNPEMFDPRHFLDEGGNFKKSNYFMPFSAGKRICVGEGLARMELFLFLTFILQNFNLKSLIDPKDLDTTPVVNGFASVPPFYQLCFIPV
Glucocorticoid receptor (Homo sapiens), sequence (P04150 whole entry, looked up, the tested form may be a part): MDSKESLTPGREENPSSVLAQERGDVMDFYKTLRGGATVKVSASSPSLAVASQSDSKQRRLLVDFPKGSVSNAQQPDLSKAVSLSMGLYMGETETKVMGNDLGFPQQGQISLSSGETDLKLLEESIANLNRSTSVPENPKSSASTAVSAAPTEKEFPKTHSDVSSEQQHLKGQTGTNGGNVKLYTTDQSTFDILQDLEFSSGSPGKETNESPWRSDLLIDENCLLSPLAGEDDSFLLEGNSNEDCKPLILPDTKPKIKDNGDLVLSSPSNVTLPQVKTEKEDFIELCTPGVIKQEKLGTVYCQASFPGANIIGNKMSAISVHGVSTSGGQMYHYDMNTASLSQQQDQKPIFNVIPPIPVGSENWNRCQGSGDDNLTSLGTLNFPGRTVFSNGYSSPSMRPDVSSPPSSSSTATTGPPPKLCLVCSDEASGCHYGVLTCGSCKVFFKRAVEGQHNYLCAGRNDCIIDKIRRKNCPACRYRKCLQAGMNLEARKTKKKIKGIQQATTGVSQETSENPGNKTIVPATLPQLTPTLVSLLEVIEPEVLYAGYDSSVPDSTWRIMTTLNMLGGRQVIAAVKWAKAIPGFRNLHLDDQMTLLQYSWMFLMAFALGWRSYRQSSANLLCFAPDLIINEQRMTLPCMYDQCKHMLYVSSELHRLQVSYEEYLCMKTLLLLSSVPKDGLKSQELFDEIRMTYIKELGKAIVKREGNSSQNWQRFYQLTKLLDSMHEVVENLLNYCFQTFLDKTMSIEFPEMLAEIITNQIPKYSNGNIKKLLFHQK
Cytochrome P450 2C9 (Homo sapiens), sequence (P11712 whole entry, looked up): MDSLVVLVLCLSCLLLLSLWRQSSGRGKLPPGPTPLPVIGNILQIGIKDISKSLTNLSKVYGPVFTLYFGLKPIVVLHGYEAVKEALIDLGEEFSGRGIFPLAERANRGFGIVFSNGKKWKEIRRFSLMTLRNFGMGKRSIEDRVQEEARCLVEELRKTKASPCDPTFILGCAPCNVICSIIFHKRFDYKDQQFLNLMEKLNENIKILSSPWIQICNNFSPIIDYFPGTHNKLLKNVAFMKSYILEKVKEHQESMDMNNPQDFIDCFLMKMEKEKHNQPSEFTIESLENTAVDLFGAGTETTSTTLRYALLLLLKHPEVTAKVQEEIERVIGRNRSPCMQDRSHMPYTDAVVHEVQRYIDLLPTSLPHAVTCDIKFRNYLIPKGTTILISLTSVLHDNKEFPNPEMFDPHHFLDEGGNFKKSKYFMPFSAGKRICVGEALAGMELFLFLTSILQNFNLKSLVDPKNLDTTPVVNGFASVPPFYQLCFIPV
Cytochrome P450 3A4 (Homo sapiens), sequence (P08684 whole entry, looked up): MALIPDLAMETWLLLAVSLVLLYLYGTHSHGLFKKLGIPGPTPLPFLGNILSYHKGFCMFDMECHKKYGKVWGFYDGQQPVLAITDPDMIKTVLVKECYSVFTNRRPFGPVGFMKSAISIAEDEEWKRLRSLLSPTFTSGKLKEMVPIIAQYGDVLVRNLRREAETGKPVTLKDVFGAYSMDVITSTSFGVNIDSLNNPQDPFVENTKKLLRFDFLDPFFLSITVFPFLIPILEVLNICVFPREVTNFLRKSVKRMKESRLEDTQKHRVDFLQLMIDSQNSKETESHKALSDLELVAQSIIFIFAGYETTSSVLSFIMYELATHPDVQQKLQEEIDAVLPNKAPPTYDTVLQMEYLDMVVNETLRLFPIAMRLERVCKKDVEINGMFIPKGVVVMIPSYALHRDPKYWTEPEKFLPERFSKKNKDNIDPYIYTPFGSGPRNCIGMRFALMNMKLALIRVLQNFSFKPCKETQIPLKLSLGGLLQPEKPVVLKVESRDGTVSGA
Cytochrome P450 2D6 (Homo sapiens), sequence (P10635 whole entry, looked up): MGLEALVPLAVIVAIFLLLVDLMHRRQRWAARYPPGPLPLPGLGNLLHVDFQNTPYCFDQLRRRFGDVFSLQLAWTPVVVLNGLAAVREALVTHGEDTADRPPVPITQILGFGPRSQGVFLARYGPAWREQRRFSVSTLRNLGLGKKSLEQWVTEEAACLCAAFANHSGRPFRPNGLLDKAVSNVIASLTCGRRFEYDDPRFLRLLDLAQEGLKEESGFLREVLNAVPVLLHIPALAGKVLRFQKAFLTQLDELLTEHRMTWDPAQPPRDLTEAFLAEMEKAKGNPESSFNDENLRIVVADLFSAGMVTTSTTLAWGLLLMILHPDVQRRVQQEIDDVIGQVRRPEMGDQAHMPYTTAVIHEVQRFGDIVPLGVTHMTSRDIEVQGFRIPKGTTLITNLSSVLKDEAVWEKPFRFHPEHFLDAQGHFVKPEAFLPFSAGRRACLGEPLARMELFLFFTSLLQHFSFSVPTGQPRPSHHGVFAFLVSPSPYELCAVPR

SMILES	Potency [1]	activity change, negative = inhibition [2]	activity change, negative = inhibition [3]	activity, negative = inhibition [4]	Potency [5]	Potency [6]	Potency [7]	Potency [8]	Potency [9]	Potency [10]	Potency [11]	Potency [12]	Potency [13]	activity change, negative = inhibition [9]
O=c1c(-c2ccccc2)nc2cnc(Oc3ccccc3)nc2n1C1CC1	> 11.4 µM	-26.4%	2.32%	-5.21%	> 9.22 µM	> 46 µM	inactive	inactive	inactive	–	–	–	–	–
NC(=O)[C@@H]1CCCNC1	> 11.4 µM	9.79%	6.45%	14.3%	> 46 µM	> 9.22 µM	inactive	inactive	–	–	–	–	–	–
COc1ccc(Oc2ncc3nc(-c4ccc(Cl)cc4)c(=O)n(CCC#N)c3n2)cc1	> 11.4 µM	-25.6%	0.455%	-7.87%	> 46 µM	> 46 µM	inactive	inactive	–	–	–	–	–	–
S[C@@H]1CCCN(Cc2ccccc2)C1	> 11.4 µM	1.2%	-16.1%	2.98%	> 46 µM	> 9.22 µM	inactive	inactive	–	inactive	0.794 µM (active)	3.16 µM (active)	–	–
C[C@@H](NC(=O)C1(N)CCCC1)C(=O)O (HELM PEPTIDE1{[NC1(C(=O)[*:2])CCCC1].[dA]}$$$$V2.0)	> 11.4 µM	5.64%	15.7%	6.26%	> 46 µM	> 9.22 µM	inactive	inactive	–	–	–	–	–	–
NNC(=O)CCSc1ccccc1	> 11.4 µM	7.31%	10.9%	-4.96%	> 46 µM	> 9.22 µM	inactive	inactive	3.98 µM (active)	inactive	–	3.98 µM (active)	–	–
C=C(C)CN(CC#N)CC(=C)C	> 11.4 µM	2.17%	9.57%	16.5%	> 46 µM	> 9.22 µM	inactive	inactive	–	–	–	–	–	–
COc1ccc(-c2nc3cnc(Oc4ccccc4)nc3n(C3CC3)c2=O)cc1	> 11.4 µM	-23.1%	15.1%	4.9%	> 9.22 µM	> 46 µM	inactive	inactive	–	inactive	–	–	–	–
CC(C)(C)c1ccc(-c2nnc(SCc3ccc(Cl)cc3)n2-c2cccc(C(F)(F)F)c2)cc1	> 11.4 µM	5.08%	-23.1%	3.24%	> 46 µM	> 9.22 µM	inactive	inactive	–	inactive	–	–	–	–
FC(F)(F)c1nc2nc(Cl)c(Cl)nc2n1CCCN1CCOCC1	> 11.4 µM	9.81%	-3.79%	2.08%	> 46 µM	> 9.22 µM	inactive	inactive	–	inactive	–	–	2.51 µM (active)	–
Cc1cc(N2CCOCC2)nc2ccc(Cc3ccc4nc(N5CCOCC5)cc(C)c4c3)cc12	6.83 µM (active)	-21.7%	-6.47%	-14.5%	> 46 µM	> 9.22 µM	inactive	inactive	–	3.16 µM (active)	–	–	–	91.2% [at 11.4 µM]
C[N+](C)(C)CC(=O)N/N=C\c1c(O)ccc2ccccc12	> 11.4 µM	3.17%	-5.58%	10.1%	> 46 µM	> 9.22 µM	inactive	inactive	–	–	–	–	–	–
Nc1nc2c(ncn2[C@H]2CC[C@@H](CO)O2)c(=O)n1C(=O)c1ccccc1	> 11.4 µM	5.69%	-10.1%	0.604%	> 46 µM	> 9.22 µM	inactive	inactive	–	–	–	–	–	–
O=c1[nH]c(SCc2ccccc2[N+](=O)[O-])nc2nc[nH]c12	> 11.4 µM	9.58%	13.2%	10.1%	> 46 µM	> 9.22 µM	inactive	inactive	–	–	–	–	–	-21.6% [at 11.4 µM]
CSc1nc2cc(S(=O)(=O)N3CCCCC3)ccc2s1	> 11.4 µM	-19.7%	-0.492%	-6.1%	> 46 µM	> 9.22 µM	inactive	inactive	–	–	–	1.26 µM (active)	–	50.1% [at 11.4 µM]
O=C(O)CCSCc1ccc(I)cc1	> 11.4 µM	2.76%	1.51%	4.16%	> 46 µM	> 9.22 µM	inactive	inactive	–	–	–	–	–	–
O=C(O)C1C(C(=O)O)C(C(=O)O)C1C(=O)O (centres undefined)	> 11.4 µM	-0.701%	-1.31%	0.791%	> 46 µM	> 9.22 µM	inactive	inactive	–	–	–	–	–	–
Cc1cc(Cl)ccc1Nc1sc(C(=O)c2cc3cc(Cl)ccc3o2)c(N)c1C#N	> 11.4 µM	-2.93%	14.9%	-13.7%	> 46 µM	> 9.22 µM	inactive	inactive	–	–	–	–	1.26 µM (active)	–
O=C(O)CSc1n[nH]c(=O)[nH]c1=O	> 11.4 µM	0.951%	5.38%	13.4%	> 46 µM	> 9.22 µM	inactive	inactive	–	–	inactive	inactive	inactive	-64.1% [at 11.4 µM]
Cc1[nH]c(N)nc(=S)c1CCCNc1ccccc1	> 11.4 µM	-2.18%	3.26%	3.47%	> 46 µM	> 9.22 µM	inactive	inactive	–	inactive	–	–	–	–
CC(=O)n1c(COS(C)(=O)=O)nc2ccccc21	> 11.4 µM	-2.19%	8.51%	-1.19%	> 46 µM	> 9.22 µM	inactive	inactive	–	inactive	–	–	–	–
O=C(O)C[C@@H](C(=O)O)C1c2ccccc2-c2ccccc21	> 11.4 µM	-0.496%	-1.69%	-5.83%	> 46 µM	> 9.22 µM	inactive	inactive	–	–	–	–	–	–
CC(C)[C@@H]1O[C@H](/C=C\c2ccccc2)OCC1(C)C	> 11.4 µM	-2.98%	26.7%	8.84%	> 46 µM	> 9.22 µM	inactive	inactive	–	inactive	–	–	–	–
N=C(N)SCCON1C(=O)c2ccccc2C1=O	> 11.4 µM	5.96%	-3.83%	-5.8%	> 46 µM	> 9.22 µM	inactive	inactive	–	–	–	–	–	–
C[C@H](Br)C(=O)Nc1ccc(C(=O)O)c(O)c1	> 11.4 µM	1.78%	-22.6%	-4.23%	> 46 µM	> 9.22 µM	inactive	inactive	–	–	–	–	–	–
